# Inconclusive results are not listed. Where a call stands in place of a potency, no number is given. Calls of active or inactive are those of the source. The call rests on the fitted dose curve; in most records, active means well fitted cell-killing curve with a large enough effect; inconclusive means small, poorly fitted or top-dose-only effect; inactive means flat fitted curve, though single readings scatter.
# Test: qHTS of pediatric cancer cell lines to identify multiple opportunities for drug repurposing: Primary screen for TC32 cells (AID 1347089); further: nearly all actives have a fitted effect of over 60% in size
# Settings: TC32 Ewing sarcoma viability, CellTiter-Glo luminescence, 48 h; series mostly up to 45.8 µM
# Text: Drug repurposing or repositioning has been offered as a strategy for drug development in oncology programs. This approach has special potential for childhood cancers and other rare or orphan diseases, where the expected return on new drug development has been a disincentive to pharmaceuticals.
# In this project we exploit the poly-pharmacology of drugs to discover new indications via phenotypic screening of a panel of 19 well-characterized cell lines derived from solid tumors seen in children and adolescents. The goal is to identify approved drugs with previously unrecognized anticancer properties that has the potential to reveal new mechanisms and biological processes involved in carcinogenesis or drug resistance. We employed a titration-based paradigm (quantitative high-throughput screening or qHTS), where all compounds were tested at multiple concentrations for their effect on cell viability. Concentration-response curves (CRCs) were derived directly from the primary screen, and both potency and efficacy values were used to identify compounds with robust bioactivity profiles. We screened the NIH Chemical Genomics Center (NCGC) Pharmaceutical Collection (NPC) and Mechanism Interrogation Plate (MIPE) small molecule collections of approved and investigational compounds against these cell lines; and measured metabolically active cells after 48 hours of compound treatment as a proxy for cell viability.
# Assay Submitter: Nathalia J. Martinez, National Center for Advancing Translational Sciences, National Institutes of Health, Rockville, MD, USA; email: natalia.martinez@nih.gov
# [1] Shen, M et al. Quantitative high-throughput phenotypic screening of pediatric cancer cell lines identifies multiple opportunities for drug repurposing. Oncotarget 2017 Dec 19;9(4):4758-4772. PMID 29435139.
# The cells were obtained from University of North Carolina (UNC), Pediatric Preclinical Testing Program (PPT), and Coriell Institute (CI).
# qHTS cell viability assay:
# Cells were assayed in growth media at a density of 500-1,000 cells/well. Five microliters of cells were dispensed into 1,536-well, white, solid-bottom, TC-treated plates (Greiner Bio One) using a multidrop dispenser and incubated at 37 degrees C, 5% CO2, under a humidified atmosphere for 5 hours. Twenty-three nanoliters of compounds and controls (neutral control DMSO or positive control bortezomib at final concentration of 2.3 uM) were subsequently transferred by Kalypsys pintool. For primary screens, the MIPE collection was tested at 11-point dilutions (final concentrations range from 0.78 nM to 46 µM) and the NPC collection at 8-point dilutions (final concentrations range from 0.59 nM to 46 µM). Compounds tested in follow-up screens were assayed at 11-point dilutions. Cells were incubated for 48 hours, followed by addition of 3 uL of CellTiter-Glo (Promega). After a 15min incubation at room temperature, samples were analyzed for luminescence intensity using a ViewLux High-throughput CCD imager equipped with clear filters.
# Potency means the concentration at half of the fitted maximal effect.
row,Structure (SMILES),Potency
1,Cc1ccc2ccc(Cl)cc2n1,inactive
2,CCOC(=O)Cn1cccc1-c1nc(-c2ccc(OC)cc2)c(-c2ccc(OC)cc2)s1,inactive
3,OCc1cccnc1,inactive
4,CC(C(=O)O)c1ccc(/C=C2\CCCCC2=O)cc1 (stereo not given),inactive
5,O=C(O)Cc1ccc(OCCNC[C@H](O)c2ccccc2)cc1,inactive
6,CO/N=C(/C(=O)N[C@@H]1C(=O)N2C(C(=O)O)=C(Cn3nnc(C)n3)CS[C@H]12)c1csc(N)n1,inactive
7,CCN1CCCC1CN (stereo not given),inactive
8,CC(=O)O[C@@H]1CC2C3CCc4cc(OC(=O)c5ccccc5)ccc4C3CCC2(C)[C@H]1OC(C)=O (stereo not given in full),inactive
9,O=C1NC2CCCCN2C12CCN(CCCN1c3ccccc3CCc3ccc(Cl)cc31)CC2 (stereo not given),inactive
10,c1ccc2c(c1)CCc1ccccc1N2,inactive
11,O=P(O)(O)OCC(O)CO (stereo not given),inactive
12,CC(C)=CCC/C(C)=C/CC/C(C)=C/C(=O)OCC(=O)[C@@]1(O)CC[C@H]2[C@@H]3CCC4=CC(=O)C=C[C@]4(C)[C@H]3[C@@H](O)C[C@@]21C,inactive
13,O=C(OCC(O)CO)c1ccccc1Nc1ccnc2c(C(F)(F)F)cccc12 (stereo not given),inactive
14,O=C(CCCl)NCCc1ccccc1,inactive
15,CCCc1ccc(OCC(=O)N2CCN(C(=O)COc3ccc(CCC)cc3OC)CC2)c(OC)c1,inactive
16,Cc1cc2nc3ccc(=[N+](C)C)cc-3sc2cc1N,2970 nM (active)
17,NC(=O)NC1N=C([O][Al])NC1=O (stereo not given),inactive
18,CCCC(=O)OCOC(=O)C1=C(C)NC(C)=C(C(=O)OC)C1c1cccc(Cl)c1Cl (stereo not given),inactive
19,O=S(=O)(O)c1ccc2nc(-c3ccccc3)[nH]c2c1,inactive
20,CC(Oc1c(Cl)cccc1Cl)C1=NCCN1 (stereo not given),inactive

row,Structure (SMILES),Potency
1,C[C@]12CCC(=O)C=C1CC[C@@H]1[C@@H]2[C@@H](O)C[C@@]2(C)[C@H]1CC[C@]2(O)C(=O)COC(=O)CCC(=O)O,inactive
2,CSCC[C@H](NC(=O)[C@H](Cc1c[nH]c2ccccc12)NC(=O)CCNC(=O)OC(C)(C)C)C(=O)N[C@@H](CC(=O)O)C(=O)N[C@@H](Cc1ccccc1)C(N)=O,inactive
3,Cc1ccc(-c2ccccc2C#N)cc1,inactive
4,O=C(Nc1ccc(S(=O)(=O)N2CCOCC2)cc1)c1cc(Cl)ccc1NS(=O)(=O)c1ccc(Cl)s1,inactive
5,O=[N+]([O-])c1cncn1CCN1CCOCC1,inactive
6,O=C1CC2(CCCC2)CC(=O)N1,inactive
7,CCN1CCN(c2cc(-c3ccc(F)cc3)c3c(n2)CCCCCC3)CC1,inactive
8,CCOc1c(N2CCOCC2)cnn(C)c1=O,inactive
9,O=C(O)[C@@H](O)[C@H](O)[C@H](O)[C@@H](O)C(=O)O,inactive
10,O=C(O)Cn1c(=O)n(Cc2ccc(Br)cc2F)c(=O)c2ccc(Cl)cc21,inactive
11,CC(C)(C)C1CCC(CC2=C(O)c3ccccc3C(=O)C2=O)CC1 (stereo not given),inactive
12,CC(=O)N(CC(O)CO)c1c(I)c(C(=O)NCCO)c(I)c(C(=O)NCC(O)CO)c1I (stereo not given),inactive
13,O=[N+]([O-])c1nccn1CO[C@@H](CO)[C@H](O)CO,inactive
14,CC[C@@]1(O)C(=O)OCc2c1cc1n(c2=O)Cc2c-1nc1ccccc1c2/C=N/OC(C)(C)C,29.7 nM (active)
15,Cc1onc(-c2ccccc2)c1C(=O)Cl,inactive
16,CC[N+](CC)(CC)CCOC(=O)C(C1CCCC1)C1CCCC1,inactive
17,CCCCNc1ccc(C(=O)OCCN(CC)CC)cc1,inactive
18,CCCCN(CCN(CCCC)C(=O)N1CCOCC1)C(=O)N1CCOCC1,inactive
19,Nc1ccc2c(c1)CN1C(=O)c3ccccc3C1=N2,inactive
20,CCCCOC(=O)CCCCCCCCC(=O)OCCCC,inactive
